Assay outcomes (PubChem BioAssay)
Hits are enriched below; roughly 4.5% of the tested compounds scored in any of these assays.
Gli-Sufu block: blocks Gli-Sufu signaling in a luciferase reporter; inhibition, % at 5 µM; AID 588413; hit rate 0.74% among 340,000; Sufu-KO-LIGHT fibroblasts, Gli luciferase reporter luminescence;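 active = inhibition above about 55%, limit read from the data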;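 also: 0% = DMSO-treated cells and 100% = wells with medium but no cells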
697 NFkB inh: lowers PMA/ionomycin-induced NF-kB signal in 697 B cells | inhibition, % at 4 µM | 697 B-cell NF-kB luciferase reporter, 16 h | hit rate 0.33% among 330,000 | AID 435022; in the data active = inhibition above about 35%
CSC inhib: cancer stem cell inhibition; inhibition, % at 7.5 µM; hit rate 1.1% among 300,000; cancer stem cell-like cells viability, luminescence; AID 2717; in the data active = inhibition above about 75%; tested in HMLE shEcad cells
Jurkat NFkB inh: lowers PMA/ionomycin-induced NF-kB signal in Jurkat cells | PMA/ionomycin-induced NF-kB luciferase reporter, luminescence | inhibition, % at 4 µM | hit rate 0.53% among 330,000 | AID 435003; in the data active = inhibition above about 50%
Mdm2 MdmX PPI: disrupts the human Mdm2-MdmX interaction; hit rate 3% among 330,000; O15151+Q00987; SaOS-2 split-luciferase Mdm2/MdmX complementation, luminescence; inhibition, % at 8 µM; AID 485346;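 active = inhibition of at least 50% at 8 µM in the primary screen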
Target sequence (O15151 whole entry, looked up): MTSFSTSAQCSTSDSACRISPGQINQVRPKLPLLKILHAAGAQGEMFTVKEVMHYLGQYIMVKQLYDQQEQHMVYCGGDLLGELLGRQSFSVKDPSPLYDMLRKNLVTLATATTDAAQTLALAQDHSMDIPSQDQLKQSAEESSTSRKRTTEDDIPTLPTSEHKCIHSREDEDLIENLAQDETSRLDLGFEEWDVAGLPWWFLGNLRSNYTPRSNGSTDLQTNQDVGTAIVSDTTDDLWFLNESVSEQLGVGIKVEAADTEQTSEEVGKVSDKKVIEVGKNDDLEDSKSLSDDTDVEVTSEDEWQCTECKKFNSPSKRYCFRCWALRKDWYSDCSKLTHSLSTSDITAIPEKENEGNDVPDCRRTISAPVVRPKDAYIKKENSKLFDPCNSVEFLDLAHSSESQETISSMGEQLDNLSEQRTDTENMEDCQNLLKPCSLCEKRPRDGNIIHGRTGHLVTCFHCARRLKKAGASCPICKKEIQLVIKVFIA
Target sequence (Q00987 whole entry, looked up): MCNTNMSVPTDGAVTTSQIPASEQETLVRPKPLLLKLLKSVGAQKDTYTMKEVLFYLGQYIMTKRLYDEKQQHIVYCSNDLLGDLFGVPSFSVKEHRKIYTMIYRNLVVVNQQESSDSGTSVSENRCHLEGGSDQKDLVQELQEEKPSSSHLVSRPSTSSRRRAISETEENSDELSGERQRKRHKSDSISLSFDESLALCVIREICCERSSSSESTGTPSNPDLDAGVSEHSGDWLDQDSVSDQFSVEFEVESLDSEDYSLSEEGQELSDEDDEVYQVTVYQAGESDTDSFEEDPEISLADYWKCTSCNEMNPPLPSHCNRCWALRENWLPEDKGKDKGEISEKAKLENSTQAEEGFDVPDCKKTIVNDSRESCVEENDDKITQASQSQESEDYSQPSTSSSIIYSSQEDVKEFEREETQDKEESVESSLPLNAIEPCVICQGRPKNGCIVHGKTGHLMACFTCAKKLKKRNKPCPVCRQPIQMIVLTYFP
Beta apoptosis: beta cell apoptosis inhibition | INS-1E cytokine-induced death, ATP luminescence, 48 h; percent of positive-control rescue, neutral wells zero | hit rate 0.8% among 300,000 | protection from apoptosis, % (concentration not given with the values) | AID 435005;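 active = Every replicate reaches about 75%, or at least half do and their mean reaches it too, limit read from the data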;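 also: 0% = cytokine-treated negative control wells and 100% = positive control rescue; higher means more ATP so stronger rescue from cytokine killing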
Gli-Sufu confirm: Gli-SUFU antagonism confirmation, single concentration | shares compounds with Gli-Sufu block | Sufu-KO-LIGHT cells, Gli luciferase reporter, luminescence | inhibition, % at 5 µM | hit rate 40% among 2,500;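 active = mean inhibition at 5 µM reaching about 45%, limit read from the data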;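 also: plate controls were DMSO-treated cells for no effect and wells lacking cells for full effect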
Gli cytotox: cytotoxic in Gli-SUFU antagonist counter-screen. shares compounds with Gli-Sufu block. Sufu-KO-LIGHT cells cytotoxicity, ATP luminescence. cytotoxicity, % at 5 µM. hit rate 32% among 2,500. AID 651994;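 active = mean cytotoxicity at 5 µM above about 25%, limit read from the data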;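 also: cells exposed to compound overnight for roughly 16 to 18 hours; plate controls were DMSO wells with cells for no effect and medium without cells for full effect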
Wnt3a counter: inhibits Wnt3a reporter, counter-screen for Gli-SUFU antagonists; inhibition, % at 6.25 µM; AID 651995; shares compounds with Gli-Sufu block; hit rate 20% among 2,500; Wnt-LIGHT cells, Wnt3a-driven luciferase reporter, luminescence;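 active = mean inhibition above about 25%, limit read from the data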
Numbers without * were called inactive; ! = not confirmed by another sample.

`Cc1ccc2nc(Nc3ccc(C)c(C)c3)c3nncn3c2c1` gave Gli-Sufu block -12, 697 NFkB inh -46, CSC inhib -7, Jurkat NFkB inh -36, Mdm2 MdmX PPI -13 and Beta apoptosis -11.
For CC1CCCC(NC(=O)CN2C(=O)NC(C)(c3cc(F)ccc3F)C2=O)C1C (stereo not given) the results were Gli-Sufu block -1, 697 NFkB inh 14, Jurkat NFkB inh 6, Mdm2 MdmX PPI 13 and Beta apoptosis 1.
For N=c1n(Cc2ccccc2)c2ccccc2n1Cc1ccccc1 the results were Gli-Sufu block 46, 697 NFkB inh -47, Jurkat NFkB inh -13, Mdm2 MdmX PPI 44 and Beta apoptosis 13.
Screening O=C(Nc1nnc(-c2ccccc2F)s1)Nc1ccccc1F returned Gli-Sufu block -69, 697 NFkB inh -27, CSC inhib -3, Jurkat NFkB inh -46, Mdm2 MdmX PPI 1 and Beta apoptosis -1.
COC(=O)[C@@H](c1ccccc1)N(C)S(=O)(=O)c1cccc(S(=O)(=O)N(C)[C@@H](C(=O)OC)c2ccccc2)c1 was read as Gli-Sufu block 57*, 697 NFkB inh -16, CSC inhib 6, Jurkat NFkB inh 28, Mdm2 MdmX PPI 8, Beta apoptosis 22, Gli-Sufu confirm 33, Gli cytotox 33* and Wnt3a counter 22.
`Cc1ccccc1-c1cccc([C@@H]2C[C@H]3[C@H](CON3C)CN2Cc2ccccc2)c1` gave Gli-Sufu block -6.
Screening Cc1cccc(C)c1NC(=O)CNC(=O)c1ccc(NS(=O)(=O)c2ccc3[nH]c(=O)[nH]c3c2)cc1 returned Gli-Sufu block -4, 697 NFkB inh 10, CSC inhib -2, Jurkat NFkB inh 4, Mdm2 MdmX PPI 9 and Beta apoptosis -3.
Nc1cc(=O)[nH]c(SCC(=O)N2CCC(Cc3ccccc3)CC2)n1 was read as Gli-Sufu block 2, 697 NFkB inh 12, CSC inhib 4, Jurkat NFkB inh -8, Mdm2 MdmX PPI 13 and Beta apoptosis -4.
CC[C@]1(C(=O)OC)[C@H]2C(=O)N(C)C(=O)[C@H]2[C@H]2CN=C(SCC3CC3)N21 was read as Gli-Sufu block 6, 697 NFkB inh 6 and Mdm2 MdmX PPI 19.
CCCCNC(=O)C1CCN(S(=O)(=O)c2ccc3c(c2)CC(C)N3C(=O)C2CC2)CC1 (stereo not given) was read as Gli-Sufu block 94*, 697 NFkB inh 10, CSC inhib -2, Jurkat NFkB inh -9, Mdm2 MdmX PPI 20, Beta apoptosis 1, Gli-Sufu confirm 16, Gli cytotox 6 and Wnt3a counter -16.
CN(CCOc1ccccc1)CC(=O)Nc1ccc(Br)cc1F was read as Gli-Sufu block -7, 697 NFkB inh -1, CSC inhib 14, Jurkat NFkB inh 1, Mdm2 MdmX PPI 7 and Beta apoptosis 1.
COc1ccc(Cl)cc1C(=O)Nc1cccc(-c2ccc3nncn3n2)c1 was read as Gli-Sufu block 21, 697 NFkB inh -3, CSC inhib -6, Jurkat NFkB inh -7, Mdm2 MdmX PPI 15 and Beta apoptosis -3.
`CN(CCOc1ccc(Cl)cc1)C(=O)c1cccc(S(=O)(=O)N2CCN(c3ccccc3)CC2)c1` gave Gli-Sufu block 51, Gli-Sufu confirm 58*, Gli cytotox 34* and Wnt3a counter -6.
Screening Cc1ccc(NC(=O)CN2CCC(C(=O)c3ccc4c(c3)OCCO4)CC2)cc1 returned Gli-Sufu block 1, 697 NFkB inh -14, CSC inhib -4, Jurkat NFkB inh 4, Mdm2 MdmX PPI 16 and Beta apoptosis 1.
For CC(C)Sc1nc(-c2ccccc2)cc(=O)[nH]1 the results were Gli-Sufu block 69*, 697 NFkB inh 11, Jurkat NFkB inh 18, Mdm2 MdmX PPI 13, Beta apoptosis -6, Gli-Sufu confirm 22, Gli cytotox 4 and Wnt3a counter 3.
`COc1ccc(/C(O)=C2/C(=O)C(=O)N(c3ccccn3)C2c2ccc(F)cc2)cc1` (stereo not given) gave Gli-Sufu block -13, 697 NFkB inh -3, CSC inhib 3, Jurkat NFkB inh -8, Mdm2 MdmX PPI 13 and Beta apoptosis -2.
Screening CCCCOc1ccccc1C1NC(=O)CCC1[N+](=O)[O-] (stereo not given) returned Gli-Sufu block -30, 697 NFkB inh -7, CSC inhib -8, Jurkat NFkB inh -1, Mdm2 MdmX PPI 20 and Beta apoptosis -7.
Screening O=C(N/N=C/C1CC2CCC1C2)c1c[nH]c2ccccc12 (stereo not given) returned Gli-Sufu block -8, 697 NFkB inh 8, CSC inhib 1, Jurkat NFkB inh -13, Mdm2 MdmX PPI -31 and Beta apoptosis -1.
For CCOC(=O)C1(Cc2cccc(OC)c2)CCN(C/C=C/c2ccc(OC)cc2)CC1 the results were Gli-Sufu block 53, 697 NFkB inh -10, CSC inhib 29, Jurkat NFkB inh 8, Mdm2 MdmX PPI 7, Beta apoptosis 20, Gli-Sufu confirm 38, Gli cytotox 28* and Wnt3a counter -38.
For O=c1[nH]c(C2CCN(S(=O)(=O)c3ccc(C(F)(F)F)cc3)CC2)nc2c1nnn2Cc1cccc(F)c1 the results were Gli-Sufu block 56*, 697 NFkB inh -23, CSC inhib 20, Jurkat NFkB inh 6, Mdm2 MdmX PPI 34, Beta apoptosis -8, Gli-Sufu confirm 19, Gli cytotox 25* and Wnt3a counter -57.
`CCC(CC)CN1C(N(C)C)=NC[C@@H]1CC(C)C` gave Gli-Sufu block 56*, 697 NFkB inh 5, CSC inhib -9, Jurkat NFkB inh 3, Mdm2 MdmX PPI 26, Beta apoptosis -6, Gli-Sufu confirm 51*, Gli cytotox 16 and Wnt3a counter 25.
For CCOC(=O)C(=O)Nc1cc(C)nn1-c1nc2ccccc2[nH]1 the results were Gli-Sufu block -6, 697 NFkB inh -22, CSC inhib -15, Jurkat NFkB inh 0, Mdm2 MdmX PPI 7 and Beta apoptosis 0.
